Source: PubChem
An excerpt weighted towards active compounds, which were near 7.8% of everything screened.
Marburg entry inh: inhibitors of Marburg virus binding or cell entry; Marburg virus pseudotyped entry inhibition, cell reporter; Potency, µM (doses to about 37.8 µM), most hits filed as inhibitors; 1.8% of 300,000 active; AID 540276; calls by dose curve; tested in HEK293 cells
Vaccinia Venus: vaccinia inhibition (Venus reporter); Vaccinia virus Venus reporter expression, fluorescence; Potency, µM (top dose mostly 36.5 µM), hits mostly inhibitors; 0.46% of 330,000 active; calls by dose curve; tested in A549 cells; note: nearly all actives have a fitted effect of over 30% in size
Lassa entry inh: inhibitors of Lassa virus binding or cell entry; Potency, µM (titrated, usually from 37.9 µM), usual class: inhibitors; Lassa virus pseudotype entry inhibition, cell reporter; AID 540256; 1.2% of 300,000 active; calls by dose curve; tested in HEK293 cells; note: nearly all actives have a fitted effect of over 50% in size
HCMV antiviral: blocks human cytomegalovirus replication. 4.5% of 410,000 active. activity change, negative = inhibition, % at 57.5 µM. AID 1259415. HFF cells, HCMV-luciferase reporter, 72 h; hits give low values; in the data active = activity change below about -60%; inconclusive = no clear call, values can overlap the other calls; inactive = above about -39%
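Two-dose cell screen: HFF monolayers treated with compounds and infected with luciferase-expressing HCMV at 1 PFU/cell, 72 h at 37C, then lysed for luciferase measurement.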
Vaccinia mCherry: inhibitors of vaccinia virus infection (mCherry reporter signal); AID 720579; Vaccinia virus mCherry reporter infection, fluorescence; Potency, µM (highest dose often 36.5 µM), actives largely listed as inhibitors; 0.63% of 310,000 active; calls by dose curve; tested in A549 cells; note: nearly all actives have a fitted effect of over 35% in size
HCV inh: HCV inhibition | Potency, µM (highest dose often 41.8 µM), actives largely listed as inhibitors | Huh7.5.1 HCVcc-Cre infection, luciferase reporter, 44 h | 3.4% of 340,000 active; active = well fitted inhibition curve with a large enough effect; inconclusive = small, poorly fitted or top-dose-only effect, or another doubt; inactive = no such curve, though single readings can be large or run the other way
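Infectious HCV cell culture screen: compound-treated cells (1,000/well, pre-plated 4 h) are infected with HCVcc-Cre at roughly 0.5 moi and grown 44 h. Infection is quantified by luciferase signal after 15 min substrate incubation at room temperature.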
Hits are given with their value; – = inactive; ? = inconclusive; · = no result shown; [ ] = remark or other dose.

SMILES	Marburg entry inh	Vaccinia Venus	Lassa entry inh	HCMV antiviral	Vaccinia mCherry	HCV inh
COc1ccccc1CCNC(=O)c1cc(-c2ccccn2)nc2ccccc12	–	–	–	–	–	11µM
COc1ccc(NC(=O)C2CCN(S(=O)(=O)c3c(C)noc3/C=C/c3cccs3)CC2)cc1Cl	–	–[7.34 µM]	–	–	–[7.34 µM]	·
CN(C)S(=O)(=O)N1CCCC(C(=O)c2ccc(-c3ccccc3)c(F)c2)C1 (stereo not given)	?	·	?	–	·	22µM
CCCOC(=O)Cn1c(=O)c2cc3c(=O)n(CC(=O)OCCC)c(=O)c3cc2c1=O	–	–	–	-72	–	–
CS(=O)(=O)c1ccc(-c2ccc3c(c2)CC(CNC(=O)C2(N4CCOCC4)CCCCC2)O3)cc1 (stereo not given)	·	?	·	·	–	·
Cc1cc(/C=N/NC(N)=S)c(C)n1-c1ccc(Br)cc1	?	–	?	–	–	–
Cc1cc(Nc2ccccc2Cl)n2nc(-c3ccco3)nc2n1	·	–	–	-72.1	–	·
O=C(c1cccc(F)c1)N1CC(=O)N2[C@H](CO)[C@@H](c3ccc(Br)cc3)[C@@H]2C1	·	·	·	–	·	·
CC1(C)COCN1S(=O)(=O)c1ccc(C(=O)Nc2nnc(-c3ccc(Cl)s3)o2)cc1	6.3µM	?	?	·	?	2µM
CCN(CC)c1sc(S(=O)(=O)c2ccccc2)nc1S(=O)(=O)c1ccc(C)cc1	?	–	?	-73	–	·
COc1ccc(CN2CCC(CNS(=O)(=O)c3cccc(C(F)(F)F)c3)CC2)cc1	?	–	·	–	–	11µM
Cc1ccc(-c2ccc(/C=N\NC(=O)c3cc4c(ccc5ccccc54)o3)o2)cc1[N+](=O)[O-]	–	–	?	-95	·	?
Cc1nc(N2CCN(S(=O)(=O)c3ccc(F)cc3)CC2)c2c(-c3cccs3)csc2n1	?	–	?	-65.6	–	?
COc1cc(CCC(=O)NCc2ccc3c(c2)CCN3C(=O)c2ccc(F)cc2)cc(OC)c1OC	·	–	–	–	–	·
CCOC(=O)c1ccc(NC(=O)C(Cc2ccccc2)NS(=O)(=O)c2ccc(Br)s2)cc1 (stereo not given)	–	–	–	–	–	·
Cc1cc(C(=O)CSc2nc3ccc(Cl)cc3[nH]2)c(C)n1C	–	·	–	–	·	?
COC(=O)C1=C(CS(=O)(=O)c2ccccc2)NC(=O)NC1c1ccccc1 (stereo not given)	·	·	·	–	·	–
CCC(=NCC1CCCO1)c1c(O)n(Cc2ccccc2)c(=O)[nH]c1=O (stereo not given)	–	·	1.6µM	–	·	–
Cc1ccc(C)c(N2CCN(CCCNC(=O)c3cnn(-c4ccccc4Cl)c3C3CCN(C(=O)OC(C)(C)C)CC3)CC2)c1	·	?	?	-105.2	?	·
Cc1cccc(N=C2NC(=O)/C(=C/c3cccn3C)S2)c1	·	·	·	–	·	11µM
CCOc1ccccc1CN(CCc1ccc2c(c1)OCO2)Cc1cc(OC)c(OC)cc1OC	10µM	–[7.34 µM]	?	–	–[7.34 µM]	·
COC(=O)[C@@H]1N2C(=O)[C@@H](NC(=O)C(C)Oc3ccccc3)[C@H]2SC1(C)C (stereo not given in full)	·	–	·	·	–	·
COc1ccc(-n2cc(-c3ccccc3)c3c(NC4CCCC4)ncnc32)cc1	·	–	?	?	–	·
Cc1ccc(Cl)c(NC(=O)CCl)c1Cl	6.3µM	?	?	?	?	–
